Assay outcomes deposited in PubChem by The Scripps Research Institute Molecular Screening Center.
OPRM1-OPRD1 inv – inverse agonists of MOR-DOR heterodimerization, primary screen, cell-based, luminescence; AID 504357, 2011; Mu-type opioid receptor (Homo sapiens) + Delta-type opioid receptor (Homo sapiens), …; inhibition, % at 9.3 µM; 340,000 tested, 0.21% active; cell-based MOR-DOR heterodimer luminescence, inverse agonism; in the data active means inhibition above about 22%, passing the limit was not always enough;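 further: 0% = cells with DMSO and 100% = wells without cells with DMSO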
HTR5A inv ctr – HTR5A inverse agonists in luminescence cell assay, primary screen, counter-screen for OPRM1-OPRD1 heterodimer inverse agonist project, full-deck HTS; 5-hydroxytryptamine receptor 5A (Homo sapiens), P47898; HTR5A cell line, inverse agonism; inhibition, % at 9.3 µM; 340,000 tested, 0.083% active; AID 504634, 2011; in the data active means inhibition mostly above about 23%, no sharp cut-off; inactive means mostly below about 18%;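 further: 0% = cells with DMSO and 100% = no-cell wells with DMSO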
Target sequence (P47898 whole entry, looked up): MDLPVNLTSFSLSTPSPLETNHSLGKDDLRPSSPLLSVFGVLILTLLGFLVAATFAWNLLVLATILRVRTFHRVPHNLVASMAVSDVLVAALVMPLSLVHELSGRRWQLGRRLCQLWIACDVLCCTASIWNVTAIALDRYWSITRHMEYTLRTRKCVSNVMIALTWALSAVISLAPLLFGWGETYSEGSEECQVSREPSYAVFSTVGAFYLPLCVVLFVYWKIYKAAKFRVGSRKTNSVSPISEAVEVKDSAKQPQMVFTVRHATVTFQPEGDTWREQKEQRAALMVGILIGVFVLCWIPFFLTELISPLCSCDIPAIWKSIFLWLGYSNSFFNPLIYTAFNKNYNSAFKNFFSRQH
MOR-DOR ag-1 – agonists of OPRM1-OPRD1 heterodimerization, primary screen, cell-based, luminescence | 340,000 tested, 0.3% active | AID 504326, 2011 | Mu-type opioid receptor (Homo sapiens) + Delta-type opioid receptor (Homo sapiens), … | activation, % at 9.3 µM | cells;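 further: 0% = vehicle-treated cells and 100% = reference agonist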
HTR5A ag – HTR5A agonists in luminescence cell assay, primary screen, counter-screen for OPRM1-OPRD1 heterodimer agonist project, full-deck HTS | cell-based | 5-hydroxytryptamine receptor 5A (Homo sapiens), P47898 | 340,000 tested, 0.61% active | activation, % at 9.3 µM; in the data active means activation mostly above about 9.5%, no sharp cut-off; inactive means mostly below about 7.6%;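 further: 0% = cells with vehicle only and 100% = reference agonist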
MOR-DOR ag-2 – OPRM1-OPRD1 heterodimerization promoters, counter-screen for HTR5A agonist project, cell-based, luminescence. 800 tested, 13% active. AID 504913, 2011. activation, % at 9.3 µM. U2OS counter-screen cells, complementation luminescence, 3 h. shares compounds with HTR5A ag
HTR5A ag conf – HTR5A agonists, retest of hits, confirmation, cell-based, luminescence | shares compounds with HTR5A ag | HTR5A agonist cell assay | activation, % at 9.3 µM | 800 tested, 17% active; in the data active means activation above about 17%;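 further: 0% = cells with vehicle only and 100% = full reference agonist response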
* marks the source's active call; other numbers are inactive results; · = not tested or not shown. Only some compounds are listed: those with a hit (about 1.1% of all), similar ones and a draw of the others. Unless noted, no stated cut-off is given here; in the data, active means activation above about 18%; inactive means the rest.

SMILES	OPRM1-OPRD1 inv	HTR5A inv ctr	MOR-DOR ag-1	HTR5A ag	MOR-DOR ag-2	HTR5A ag conf
CC1(NC(=O)CCc2ccccc2)CCN(CCCc2ccccc2)C1=O (configuration not stated)	3.3	-5.4	-0.6	5.2	·	·
COc1ccc(NC(=O)CSc2nc3ccccc3c(=O)[nH]2)cc1S(N)(=O)=O	13.4	-50.4	-3.3	20.7*	-0.1	6.0
O=c1[nH]c2cc([N+](=O)[O-])ccc2c2ccccc12	-26.6	-8.1	5.5	2.1	·	·
CCC1(c2ccccc2)NC(=O)N(CC(=O)Nc2ccc(OC)nc2)C1=O (configuration not stated)	-4.1	-6.8	0.7	1.9	·	·
O=C1/C(=C/c2cccc(O)c2)SC(=S)N1CC1CCCO1 (configuration not stated)	-44.1	7.0	8.1	-2.5	·	·
Cc1coc2cc3oc(=O)c(CCC(=O)N4C[C@H]5C[C@@H](C4)c4cccc(=O)n4C5)c(C)c3cc12	10.3	-9.5	-2.0	25.9*	1.4	50.9*
O=C1NC[C@H](Cc2ccccc2)N(CC2CCN(CCCCc3ccccc3)CC2)C1=O	1.8	-7.6	-0.4	2.2	·	·
CCc1ccc2[nH]c(=O)c(CN(Cc3ccc4c(c3)OCO4)Cc3nnnn3C3CCCC3)cc2c1	-48.4	2.9	8.4	18.5*	6.3	1.9
CCCNC(=O)C(Cc1ccccc1)NC(=O)c1ccccc1 (configuration not stated)	10.7	4.0	-2.3	-2.7	·	·
CC(C)C[C@H](NC(=O)N1CC(=O)Nc2ccccc21)C(=O)N[C@@H](Cc1c[nH]c2ccccc12)C(=O)O	15.6	-1.3	-3.1	39.8*	-0.1	-2.3
COc1ccc(NC(=O)NCCN2CCN(c3cccc(Cl)c3)CC2)cc1	-16.6	-58.5	2.8	19.2*	14.8	23.2*
Cc1cc(C)cc(NC(=O)c2cccc3c2C(=O)N(C2CCCCC2)C3)c1	9.1	16.5	-1.8	1.3	·	·
COc1ccc(NC(=O)C(=O)NCCO)cc1Cl	-3.2	-12.5	0.5	15.1*	-0.4	-9.1
COc1ccc(-c2noc(CCC(=O)N3CCN(c4ccccc4)CC3)n2)cc1	16.4	-8.2	-3.3	2.2	·	·
Cc1ccc(NC(=O)C2CCN(c3ncnc4sc(C)c(C)c34)CC2)cc1S(=O)(=O)N(C)C	-9.5	-53.7	1.5	19.5*	-2.1	-1.8
O=S(=O)(NN=C1CCCCCC1)c1ccc(Cl)cc1	16.7	-30.2	-3.2	3.4	·	·
Cc1ccc(NC(=O)CSc2ncn[nH]2)cc1	16.8	-8.7	-3.2	3.1	·	·
Cc1ccc(NC(=O)C2C3/C=C\CCCCC32)cc1C (configuration not stated)	-35.9	-8.4	6.1	19.8*	5.5	10.8
O=C(CNS(=O)(=O)c1ccccc1)N1CCCC1	15.0	1.9	-2.9	0.9	·	·
Cc1nn(C(C)C(=O)NCc2ccco2)c(=O)c2nn(-c3ccccc3)c(C)c12 (configuration not stated)	16.0	20.2	-3.0	-5.0	·	·
CCCc1ccc(C(=O)NNC(=O)c2ccc(Br)cc2)cc1	-13.4	-0.6	2.5	0.2	·	·
CCOC(=O)c1nnn(-c2nonc2N)c1COc1ccc(F)cc1	0.7	9.9	-0.1	3.5	·	·
O=C(Nc1sc2c(c1C(=O)NCCO)CCCC2)c1ccco1	6.1	-16.7	-1.1	6.2	·	·
CCCCCCCCCC[n+]1cccc2c3ccccc3ccc21	2.1	4.7	-0.4	21.6*	3.8	5.5
O=C(Nc1ccc(-n2cc(Cl)cn2)cc1)c1ccncc1	7.1	-14.3	-1.3	14.4*	18.1*	5.7
SMILES	OPRM1-OPRD1 inv	HTR5A inv ctr	MOR-DOR ag-1	HTR5A ag	MOR-DOR ag-2	HTR5A ag conf
CN1CCN(CC(=O)Nc2cc(S(=O)(=O)N3CCOCC3)ccc2Cl)CC1	10.5	-4.1	-2.0	1.7	·	·
CC[C@]12c3[nH]c4cc(-c5ccco5)ccc4c3CCN1C(=O)[C@@H](CC(=O)NCCC1=CCCCC1)C[C@@H]2C(=O)N1CCN(C(=O)c2ccco2)CC1	-0.3	-2.8	0.1	0.8	·	·
CCCCCCOc1ccc(NC(=O)CC2C(=O)N(CC)C(=S)N2Cc2ccco2)cc1 (configuration not stated)	-15.8	-33.5	2.9	15.2*	-1.2	-9.0
COc1ccc2[nH]c3c(c2c1)CCNC3(C)CCc1ccc(Cl)nc1 (configuration not stated)	4.8	-80.7	-0.8	20.8*	2.3	33.8*
C=C1C(=O)C23C(O)C1CCC2C12CCCC(C)(COC(C)=O)C1C(O)C3(O)OC2 (configuration not stated)	40.9	1.6	-8.4	-0.4	·	·
COC(=O)[C@]1(Cc2ccccc2)N[C@H](CN(C)S(=O)(=O)c2ccc(-c3ccccc3)cc2)[C@@H]2C(=O)N(C)C(=O)[C@@H]21	16.5	6.2	-3.5	-1.7	·	·
O=c1c(Cc2ccc(F)cc2)c(O)ccn1Cc1ccc(Cl)cc1Cl	4.7	-51.7	-0.9	20.1*	2.5	47.3*
C=CCn1c(N)c(C(=O)Nc2cccc(C)c2)c2nc3ccccc3nc21	4.3	-13.4	-0.7	5.0	·	·
O=C(c1ccc2c(Cl)c3c(nc2c1)CCCC3)N1CCN(c2ccc(F)cc2)CC1	-7.8	-41.1	1.3	15.7*	5.4	4.7
COc1ccc(C/C(N)=N/OC(=O)c2ccc(Cl)cc2)cc1	-13.9	-17.9	2.8	6.9	·	·
COc1ccc(S(=O)(=O)N(CC(=O)NCc2ccco2)c2ccccc2OC)cc1	7.5	2.6	-1.2	17.3*	3.3	2.3
O=C(NCCc1c[nH]c2ccccc12)C(=O)NCC1OCCCN1S(=O)(=O)c1ccc(F)cc1 (configuration not stated)	7.7	-58.9	-1.5	16.1*	3.7	24.3*
O=[N+]([O-])c1ccc(S(=O)(=O)NN=C2CCCCC2)cc1	6.8	-54.8	-1.3	15.3*	1.8	4.1
CN1C(=O)c2cccc3c(S(=O)(=O)N4CCCC4C(=O)O)ccc1c23 (configuration not stated)	5.2	-48.9	-0.8	17.2*	0.3	0.2
CCOc1cccc2sc(N(CCCN(C)C)C(=O)c3ccc(S(=O)(=O)N(CC)Cc4ccccc4)cc3)nc12	-14.2	0.1	2.6	6.2	·	·
CS(=O)(=O)c1ccc(NS(=O)(=O)c2ccc(Cl)c(C(=O)NCc3ccco3)c2)cc1	7.3	-5.2	-1.8	3.9	·	·
